The values below come from PubChem BioAssay AID493168 (National Center for Advancing Translational Sciences (NCATS), 2011).

Records with an inconclusive call do not appear. Unmarked numbers belong to inactive results. Calls of active or inactive are those of the source. The call rests on the fitted dose curve; in most records, active means well fitted inhibition curve with a large enough effect; inconclusive means small, poorly fitted or top-dose-only effect, or effect the other way; inactive means flat fitted curve, though single readings scatter.
Potency means the concentration at half of the fitted maximal effect.

The target in the test is Ubiquitin carboxyl-terminal hydrolase 2 (Homo sapiens) (UniProt O75604). As to the kind of experiment: Confirmation Assay for Inhibitors of Ubiquitin-specific Protease USP2a Using CHOP2 as the Reporter. Further: nearly all actives have a fitted effect of over 55% in size.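 On activity change, negative = inhibition: plate controls were DMSO wells for no effect and full inhibition by NEM control for full effect.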 The settings on record: USP2 core, Ub-CHOP2 coupled reporter fluorescence; series mostly up to 38.3 µM; activity change, negative = inhibition: at the top concentration. Summed up: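 Ub-CHOP2 cleavage coupled to reporter activation was read by fluorescence after 60 min at RT, with 25 nM final Ub-CHOP2 and substrate. Enzyme (10 nM final USP2 core) first sat 30 min with compound; data were normalized to NEM and fitted to concentration-response curves.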
Sequence of Ubiquitin carboxyl-terminal hydrolase 2 (Homo sapiens) (O75604 whole entry, looked up): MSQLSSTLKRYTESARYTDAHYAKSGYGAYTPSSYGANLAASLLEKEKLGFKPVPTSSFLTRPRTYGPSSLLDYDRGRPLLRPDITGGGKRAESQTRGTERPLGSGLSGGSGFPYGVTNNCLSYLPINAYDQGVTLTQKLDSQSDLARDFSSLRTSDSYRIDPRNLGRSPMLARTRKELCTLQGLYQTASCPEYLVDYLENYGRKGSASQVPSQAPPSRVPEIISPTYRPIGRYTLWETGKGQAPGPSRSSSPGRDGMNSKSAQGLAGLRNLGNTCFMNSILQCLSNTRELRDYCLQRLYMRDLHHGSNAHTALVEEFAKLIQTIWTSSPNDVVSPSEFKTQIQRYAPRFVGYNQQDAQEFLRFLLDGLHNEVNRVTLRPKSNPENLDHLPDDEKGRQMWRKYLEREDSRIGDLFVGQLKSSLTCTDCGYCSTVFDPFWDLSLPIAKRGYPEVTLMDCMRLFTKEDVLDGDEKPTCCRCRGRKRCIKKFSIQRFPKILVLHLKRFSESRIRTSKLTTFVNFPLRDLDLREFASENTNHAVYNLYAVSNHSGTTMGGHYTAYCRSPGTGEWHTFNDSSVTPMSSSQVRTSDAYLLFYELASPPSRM
`Nc1ccc2nc(-c3ccc(N)c(Cl)c3)[nH]c2c1`: the “activity change, negative = inhibition” value is -0.728%.

In the case of `CCOC(=O)c1c(NC(C)=O)sc2c1CCCNC2=O`, the “activity change, negative = inhibition” value was -2.31%.

As for `COc1ccc(CC(=O)c2ccccc2C(=O)O)cc1`, the “activity change, negative = inhibition” value is 2.55%.

As for `O=C(C[n+]1cccc(C(=O)N/N=C/c2ccc(Br)cc2)c1)c1ccccc1`, the “activity change, negative = inhibition” value was -1.53%.

Turning to `O=C(Nc1ccc(S(=O)(=O)Nc2ncccn2)cc1)c1ccc(S(=O)(=O)N2CCCC2)cc1`, the “activity change, negative = inhibition” value was -1.15%.

As to `O=C(CN1C(=O)/C(=C2\SC(=S)N(CCS(=O)(=O)O)C2=O)c2ccccc21)Nc1cccc(Br)c1`, the Potency was 5.21 µM (active).

As for `CCCCc1ccc(/C=C2/C(=O)ON=C2c2ccccc2)s1`, the “activity change, negative = inhibition” value was -0.0359%.

`COc1cccc(/C=N/n2c(SC)nnc2-c2ccccc2)c1O`: the “activity change, negative = inhibition” value was 1.92%.

As to `CC(C(=O)Nc1ccc(C(=O)O)c(O)c1)N1C(=O)/C(=C\c2ccco2)SC1=S` (centres undefined), the Potency is 16.5 µM (active).

Regarding `CCNc1sc(C(=O)c2cccs2)c(N)c1-c1nc2ccccc2s1`, the “activity change, negative = inhibition” value was -0.21%.

Take `CCCCC1NC(C(=O)O)CS1` (centres undefined): the “activity change, negative = inhibition” value was 6.61%.

Take `C#CCOCCOCCOCCNc1nc(N2CCN(C(=O)CCCCCCCCCCNC(=O)[C@H](CO)n3cc(CCCSC)nn3)CC2)nc(N2CCN(C(=O)CCCCCCCCCCNC(=O)[C@H](CCCN=C(N)N)n3cc(C[C@@H](C)CC)nn3)CC2)n1`: the Potency was 18.5 µM (active).

In the case of `Cc1ccc(SCC(=O)NCC(C)C)cc1`, the “activity change, negative = inhibition” value was 5.64%.

As to `CCOC(=O)c1[nH]c2ccc(OC)cc2c1NC(=O)CCN1CCCC(C)C1` (centres undefined), the “activity change, negative = inhibition” value is -2.89%.

`O=C(COC(=O)c1c2c(nc3ccccc13)/C(=C/c1ccco1)CC2)NC1CCCC1`: the Potency was 14.7 µM (active).

Consider `NC1=NC(=O)/C(=C/c2cccc(-c3ccc(S(N)(=O)=O)cc3)c2)S1`, for which the Potency was 9.27 µM (active).

Take `Cc1cc(SCC(=O)NC2CCCCC2)nc2ccccc12`: the “activity change, negative = inhibition” value was -4.63%.

Turning to `O=C(O)C(Cc1ccccc1)N1C(=O)/C(=C/C=C/c2ccco2)SC1=S` (centres undefined), the Potency is 7.36 µM (active).

Take `COC(=O)[C@@]12CCCCN1[C@H](c1ccc(-c3ccc(Cl)c(Cl)c3)cc1)[C@H]1C(=O)N(C)C(=O)[C@H]12`: the “activity change, negative = inhibition” value was 0.0461%.

In the case of `COc1ccc2cc(CN(C(=O)Nc3ccccc3)C3CCCC3)c(=O)[nH]c2c1`, the “activity change, negative = inhibition” value was -2.43%.

For `O=C(NNC(=O)c1cc2ccccc2cc1O)Nc1ccccc1F`, the “activity change, negative = inhibition” value was -0.819%.

For `CC(C)(C)[C@H]1COC(=O)[C@@H](Cc2ccc(F)cc2)C/C=C\C[C@@H](CC(=O)N[C@H](CO)Cc2ccccc2)C(=O)N1`, the “activity change, negative = inhibition” value is 2.33%.

For the compound `Cc1ccc(NC(=O)CSc2nc(O)cc(=O)n2-c2ccc(C)cc2)cc1`, the “activity change, negative = inhibition” value was -0.886%.

For `CC(OC(=O)c1nsc(Cl)c1Cl)C(=O)NCc1ccco1` (centres undefined), the “activity change, negative = inhibition” value was -1.99%.

As for `O=C(CN1CCC(O)CC1)N1c2ccccc2C=Cc2ccccc21`, the “activity change, negative = inhibition” value was -6.07%.

`CCOc1ccc(S(=O)(=O)N(CC(=O)O)c2ccccc2)cc1`: the “activity change, negative = inhibition” value was 3.64%.

As to `FC(F)(F)C1=Nc2cccc3cccc(c23)N1`, the “activity change, negative = inhibition” value is -3.63%.

For the compound `CCSc1nc(N2CCCCC2)c2c(c1C#N)CCCC2`, the “activity change, negative = inhibition” value is 0.094%.

Consider `CN(C)c1ccc(NC(=O)CSCc2nc3c(nnn3Cc3ccc(F)cc3)c(=O)[nH]2)cc1`, for which the “activity change, negative = inhibition” value is 1.9%.

Turning to `O=C(Nc1cccc(S(=O)(=O)NC2=NCCC2)c1)c1cc(-c2ccco2)nc2ccccc12`, the Potency is 16.5 µM (active).

For `Nc1nc(NCCO)nc(NCC2CCCO2)c1[N+](=O)[O-]` (centres undefined), the “activity change, negative = inhibition” value was 3.3%.

Regarding `O=C(c1cccc(F)c1)N1CCN(S(=O)(=O)c2ccccc2)CC1`, the “activity change, negative = inhibition” value is 0.0388%.

Take `O=C(CSc1nc2ccccc2[nH]1)Nc1ccc2c(c1)OCCO2`: the “activity change, negative = inhibition” value is -2.85%.

`CN1CCN(CCC(=O)N/N=C/c2cc([N+](=O)[O-])ccc2O)CC1`: the “activity change, negative = inhibition” value is -3.37%.

Turning to `C=CCNCCOCCOc1ccccc1-c1ccccc1`, the “activity change, negative = inhibition” value is -4.65%.

For the compound `Cc1ccc2[nH]c3c(c2c1)CN(C(=O)CN1CCSCC1)CC3`, the “activity change, negative = inhibition” value was 4.78%.

On to `CCN(CC)S(=O)(=O)c1ccc(Cl)c(NC(=O)COC(=O)c2c(C)noc2C)c1`, for which the “activity change, negative = inhibition” value was 9.62%.

`COCCCNC(=O)C1CCN(c2nc(C)cc(C)n2)CC1`: the “activity change, negative = inhibition” value is 1.61%.

With `COC1=CCC2([N+](=O)[O-])CN(CCO)CC1([N+](=O)[O-])C2` (centres undefined), the “activity change, negative = inhibition” value was -1.18%.
